This note sets out measurements from PubChem BioAssay AID488969 (Vanderbilt High Throughput Screening Facility, 2010).

Whole data set: some 110,000 compounds, median “z-score” near -0.1, cut for the highest 2% near 2. This is one part of a sample in which the highest values are shown more often than they occur. The source made the active and inactive calls.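 The calls were made as follows: active = z-score in the third read window above 3 or below -3; inactive = the rest.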

The target of this test is Metabotropic glutamate receptor 8 (Rattus norvegicus) (UniProt P70579). Description: mGluR8 Gi/Go-coupled signaling modulation – cell-based, rat, thallium flux, HTS, primary screen (AID 488969). Particulars: HEK293 rat mGluR8, GIRK (G protein-gated inwardly rectifying potassium channel) thallium flux, FluoZin2; at 10 µM; stronger effect = higher value; submaximal glutamate (EC20) added with thallium.
Chain of Metabotropic glutamate receptor 8 (Rattus norvegicus) (P70579 whole entry, looked up): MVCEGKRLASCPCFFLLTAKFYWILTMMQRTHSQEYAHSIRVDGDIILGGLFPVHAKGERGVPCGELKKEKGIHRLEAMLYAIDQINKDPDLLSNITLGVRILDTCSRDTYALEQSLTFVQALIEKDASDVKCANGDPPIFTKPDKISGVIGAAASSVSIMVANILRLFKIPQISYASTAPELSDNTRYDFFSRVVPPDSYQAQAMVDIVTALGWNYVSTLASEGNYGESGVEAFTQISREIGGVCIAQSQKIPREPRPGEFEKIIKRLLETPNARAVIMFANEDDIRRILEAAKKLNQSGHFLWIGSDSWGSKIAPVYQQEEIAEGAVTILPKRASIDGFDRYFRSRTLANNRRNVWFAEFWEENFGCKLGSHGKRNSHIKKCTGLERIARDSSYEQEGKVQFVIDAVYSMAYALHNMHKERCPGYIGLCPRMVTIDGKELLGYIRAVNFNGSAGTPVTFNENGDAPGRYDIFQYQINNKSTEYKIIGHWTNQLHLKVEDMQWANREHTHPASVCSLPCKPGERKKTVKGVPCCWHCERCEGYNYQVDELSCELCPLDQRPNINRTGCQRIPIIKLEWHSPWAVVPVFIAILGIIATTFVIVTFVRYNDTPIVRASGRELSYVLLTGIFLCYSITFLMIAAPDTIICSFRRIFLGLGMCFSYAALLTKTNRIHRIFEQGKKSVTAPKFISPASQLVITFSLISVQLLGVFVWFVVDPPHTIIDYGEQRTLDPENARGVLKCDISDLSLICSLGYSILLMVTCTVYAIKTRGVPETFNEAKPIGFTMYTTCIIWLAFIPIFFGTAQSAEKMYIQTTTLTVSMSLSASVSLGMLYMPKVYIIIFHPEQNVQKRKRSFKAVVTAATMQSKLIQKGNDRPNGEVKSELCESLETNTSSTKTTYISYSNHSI
Compound `CC1CCc2c(C(=O)Nc3ccc(OC(F)(F)F)cc3)csc2C1` (stereo unspecified) showed a z-score of -0.225.

Consider `COc1cccc2sc(Nc3nnc(-c4cccs4)o3)nc12`, for which the z-score is 17.4 (active).

With `CN(C)CC(O)COc1cccc(OCC(O)CN(C)C)c1` (stereo unspecified), the z-score was -0.132.

`C(=N\n1cnnc1)/c1nc2ccccc2[nH]1` came in with a z-score of -0.217.

`COC(=O)c1ccc2c(=O)n(C3CCCCC3)c(SCC#N)nc2c1`: the z-score is 3.63 (active).

For the compound `COc1cc(NCCCCCCCN)c2ncccc2c1`, the z-score was determined as 2.78.

For `CCc1ccc2c(c1)c(N=NC1=NC(=O)CS1)c(O)n2CC`, the z-score worked out at 2.98.

For the compound `CCn1cc(C(=O)O)c(=O)c2cc(F)c(N3CCN(S(=O)(=O)c4ccc(Br)cc4)CC3)cc21`, the z-score was -0.406.

As to `COCc1nnc(NC(=O)c2ccco2)s1`, the z-score is 0.76.

`CCCCCOC(=O)Cn1c(N2CCOCC2)nc2c1c(=O)[nH]c(=O)n2C` yielded a z-score of -0.228.

The compound `Cc1ccc(-c2cc(C(=O)N/N=C/C=C/c3ccco3)c3ccccc3n2)cc1C` registered a z-score of 2.64.

`O=C(CSc1ccccc1Cl)NC1CCCc2ccccc21` (stereo unspecified): the z-score is -0.386.

As for `COc1ccc(C2CC(c3ccc(Cl)cc3)n3nc(N)nc3N2)cc1` (stereo unspecified), the z-score worked out at 2.61.

Consider `NC(=S)N=Nc1c(O)n(Cc2ccc(Br)cc2)c2ccccc12`, for which the z-score is -0.0836.

The compound `CCCn1c(=O)[nH]c2ccccc21` showed a z-score of -0.219.

For the compound `O=S(=O)(c1ccc(S(=O)(=O)N2CCCC2)cc1)N1CCCCCC1`, the z-score was 0.224.

`Cc1[nH]n(-c2ccccc2)c(=O)c1-c1cccc(Cl)c1`: the z-score was 0.257.

Regarding `CCOC(=O)c1cnc(SC)nc1N`, the z-score was -0.0813.

`CNS(=O)(=O)c1cccc(C(=O)OC2CCCCC2=O)c1` (stereo unspecified): the z-score is 2.06.

Regarding `Cc1ccc(N=Nc2c(N)[nH]n3c(=O)c4c(nc23)CCCC4)cc1`, the z-score is -0.696.

Consider `O=C(O)CCN1C(=O)/C(=C\c2ccc(-c3nc4ccccc4s3)o2)SC1=S`, for which the z-score came to 2.49.

For `Cc1ccc(C(C)(C)C)c(OCCCCN2CCCC2)c1`, the z-score was 0.658.

As to `CCc1ccc(/C=N/NC(=O)C(=O)NCCCN2CCOCC2)cc1`, the z-score was -0.174.

For `N=c1c2c(-c3ccccc3)c(-c3ccccc3)n(Cc3ccccc3)c2ncn1CCO`, the z-score stood at 0.392.

In the case of `Cc1ccc(NC(=O)c2c(Cl)n(C)c3ccccc23)cc1`, the z-score was -0.377.

Regarding `Cc1ccc(-c2nc3ccccc3o2)cc1NC(=S)NC(=O)/C=C/c1ccco1`, the z-score worked out at 0.0248.

For `Cc1cccc(C)c1-n1c(SCC(=O)N2CC(=O)Nc3ccccc32)nc2ccccc2c1=O`, the z-score was -0.109.

Turning to `O=C(NCC(c1cccnc1)N1CCN(c2ccccc2F)CC1)c1cccc(Cl)c1` (stereo unspecified), the z-score was 0.459.

Turning to `Cc1nc(N2CCN(C)CC2)c2sc(=S)n(C)c2n1`, the z-score is 0.624.

As to `O=C(OCCN1C(=O)c2cccc3c(N4CCOCC4)ccc(c23)C1=O)c1ccccc1Cl`, the z-score was -0.723.

Consider `O=C(Cn1nnc(-c2ccccc2F)n1)NCCc1ccccc1`, for which the z-score is -0.146.

As for `O=c1c2cccnc2[nH]c(=S)n1CCCN1CCN(c2ccc(F)cc2)CC1`, the z-score is 0.723.

Turning to `COc1ccccc1/C=C/C(=O)NC(=S)NC(C)C`, the z-score is 0.776.

Take `O=C(CSc1ccc(-c2ccco2)nn1)c1ccccc1`: the z-score is 7.29 (active).

Regarding `CC1CCC2(CC1)NC(=S)N(c1ccccc1)N2` (stereo unspecified), the z-score is 0.323.

Compound `CN(C)C(=O)C(=O)c1cccn1-c1ccccc1C#N` showed a z-score of 0.429.

Turning to `O=c1c(-c2ccco2)[n+]([O-])c2ccccc2n1OCc1ccccn1`, the z-score is -0.153.

In the case of `Cc1ccc(OCC(=O)NNC(=O)c2cccnc2)cc1`, the z-score is 0.0457.

Turning to `Cc1ccc2nc(NC(=O)Cc3cccs3)sc2c1`, the z-score is 0.542.

`S=c1nc[nH]c2c1sc1nc(-c3ccccc3)c3c(c12)CCCC3`: the z-score is 7.83 (active).

With `COc1ccc2cc3cc(C(=O)NC(C)C)oc3nc2c1`, the z-score is 0.629.

With `O=C(Nc1nnc(N2CCCCCC2)s1)c1cc(-c2ccc(Br)cc2)on1`, the z-score was -0.0797.

In the case of `CCNC(=S)N(Cc1ccco1)Cc1cc2cc3c(cc2[nH]c1=O)OCCO3`, the z-score is 0.158.

Compound `Cc1nn2c(NCCCN3CCOCC3)c3c(nc2c1-c1ccccc1)CCC3` came in with a z-score of -0.0116.

In the case of `COc1cccc2[nH]c3c(N4CCC(C(N)=O)CC4)ncnc3c12`, the z-score is 0.0357.

Consider `COc1cccc(-c2nnc(Nc3nc4c(F)cccc4s3)o2)c1`, for which the z-score was 17.4 (active).

Take `COc1ccc(C2C(C(N)=O)=C(C)Nc3nc(-c4cccc(Cl)c4)nn32)cc1OC` (stereo unspecified): the z-score was 4.01 (active).

In turn, `CC(=O)Nc1c(-c2ccc(F)cc2)nc2ccccn12` had a z-score of 2.25.

As for `CC(=O)c1c(C)nn(C(C)CC(=O)O)c1C` (stereo unspecified), the z-score was -0.0267.

`Cc1nnc(NC(=O)c2cccc(S(=O)(=O)N3CCc4ccccc43)c2)s1`: the z-score is 0.437.

On to `O=C(CSCC(=O)N1CCN(c2ccccc2)CC1)Nc1nc(-c2ccc(Cl)s2)cs1`, for which the z-score is 0.16.

On to `CCC(=O)Nc1ccc(NC(=O)C23CC4CC(CC(C4)C2)C3)cn1`, for which the z-score was -0.0944.

In turn, `COC(=O)c1ccccc1NC(=O)CSc1nnc(Cc2ccc(Cl)cc2)o1` gave a z-score of -0.323.

Take `Oc1ccc(-c2n[nH]c(=S)n2Cc2ccco2)cc1`: the z-score stood at -0.11.

On to `Cc1cc(=O)[nH]c(-n2nc(C)c(Oc3ccccc3O)c2C)n1`, for which the z-score is -0.0623.

Compound `Cc1ccc2occ(-c3nn[nH]n3)c(=O)c2c1` displayed a z-score of 0.366.

In the case of `O=C(O)c1ccc(CNCc2ccc(Cl)cc2Cl)cc1`, the z-score is -0.14.

As to `Cc1ccc(S(=O)(=O)N2CCOCC2)cc1C(=O)OCC(=O)Nc1ccc2c(c1)OCO2`, the z-score was -0.412.

With `CCCCn1c(-c2csc3c2CCC(C)C3)n[nH]c1=S` (stereo unspecified), the z-score is 7.55 (active).

In the case of `Cc1cc(C)cc(NS(=O)(=O)c2ccc(NC(=S)NC(=O)c3ccc(Br)o3)cc2)c1`, the z-score turned out to be 2.18.

As to `CC(=O)Nc1ccc(NC(=O)c2ccc(Cn3cc(Cl)cn3)cc2)cc1`, the z-score is -0.369.

Turning to `c1ccc(-n2ncc3c(N4CCCCC4)ncnc32)cc1`, the z-score was -0.259.

The compound `COc1cc(NC2=Nc3cccc4cccc2c34)cc(OC)c1OC` gave a z-score of -0.385.

In the case of `CCCCNC(=S)N/N=C1\C(=O)c2cccc3cccc1c23`, the z-score is 3.16 (active).

In the case of `O=C(CSc1nc(O)cc(=O)[nH]1)N1CCCc2ccccc21`, the z-score came out at -0.65.

As to `COc1ccc(N2CCN(C(=S)Nc3cc(C)cc(C)c3)CC2)cc1`, the z-score is 0.06.

`COc1ccc2nc(N)sc2c1` gave a z-score of 0.0701.

Consider `OC(CN1C2=NCCN2c2ccccc21)c1ccc(Br)cc1` (stereo unspecified), for which the z-score is 0.254.

Regarding `Cc1ccccc1C(=O)NC(=S)Nc1ccccc1C(F)(F)F`, the z-score came out at 1.41.

Regarding `O=C1C(=C(c2ccccc2)c2ccccc2)Nc2ccccc21`, the z-score is -1.32.

The compound `COC(=O)c1ccccc1Oc1nc(Cl)cc(OC)n1` displayed a z-score of -0.22.

As to `CCOCCn1c(=NC(=O)c2cc(Cl)sc2Cl)sc2cc(S(N)(=O)=O)ccc21`, the z-score was -0.0217.

`COc1ccc2nc(SCc3cnc(C)nc3N)[nH]c2c1` came in with a z-score of 0.0366.

`O=C(N/N=C/c1ccco1)c1ccncc1` returned a z-score of 0.0764.

Regarding `CCc1cc(-c2n[nH]c(=S)n2Cc2ccccc2)cs1`, the z-score is 0.464.

Turning to `O=C(N/N=C/c1ccc([N+](=O)[O-])s1)c1ccccc1Br`, the z-score was -0.301.

`Cn1c(C(=O)NCCN2CCc3ccccc3C2)cc2c(=O)n(C)c3ccccc3c21` gave a z-score of 2.7.

For `COc1cccc(CNn2cnnc2)c1OCc1ccc(F)cc1`, the z-score is -0.661.

On to `CCOC(=O)c1cc(-c2ccc(Cl)cc2)nc2c1c(C)nn2CCC#N`, for which the z-score was 3.13 (active).

`O=C(Nc1ccc(S(=O)(=O)NCc2ccccc2)cc1)c1ccc(Br)o1` displayed a z-score of 0.32.

In the case of `Cc1ccc(C2C3=C(NCCN=C3c3ccccc3)C(=O)N2c2ccccc2)cc1` (stereo unspecified), the z-score was 3.18 (active).

Regarding `Cc1cc(=O)[nH]c(N/N=C/c2cccs2)n1`, the z-score was -0.0197.

Turning to `COC(=O)Nc1nnc(Cc2ccc(OC)cc2)s1`, the z-score was -0.342.

For the compound `CCOc1ccc(-c2nnc(-c3cccnc3)o2)cc1OCC`, the z-score was 0.0661.

In the case of `CC1CN=C(N(C(=O)Nc2ccccc2)c2ccc(S(=O)(=O)N3CCOCC3)cc2)S1` (stereo unspecified), the z-score was 0.945.

In the case of `Cc1c(NC(=O)/C(C#N)=C/c2c(Oc3ccccc3)nc3ccccn3c2=O)c(=O)n(-c2ccccc2)n1C`, the z-score is 1.16.

Take `O=C(CCc1ccc(S(=O)(=O)NC2CCCCC2)cc1)N(Cc1ccccc1)Cc1ccccc1`: the z-score was -0.22.

Consider `CCn1nc([N+](=O)[O-])c(C(C#N)c2nc3ccccc3n2C)c(Cl)c1=O` (stereo unspecified), for which the z-score was -0.682.

`CSc1cccc(NC(=O)CN(c2ccc(C)cc2C)S(C)(=O)=O)c1`: the z-score is 3.01 (active).

Compound `CS(=O)(=O)N1CCN(c2ccc(NC(=O)c3cccnc3Cl)cc2)CC1` showed a z-score of 0.393.

For the compound `Cn1c(O)c(C=NCC2CCNCC2)c(=O)n(C)c1=O`, the z-score is 0.695.

Regarding `Cc1ccc(CN(Cc2ccc(C)o2)C(=S)NCC(=O)O)cc1`, the z-score is -0.00212.

As to `Cc1ccc(CNC(=O)C(Cc2ccccc2)NS(=O)(=O)c2ccc3c(c2)CCC(=O)N3)cc1` (stereo unspecified), the z-score was found to be 0.0976.

`CNC(=S)N1CCN(c2cccc(OC)c2)CC1` returned a z-score of 0.273.

The compound `O=C(NCc1ccc(Cl)cc1)C(=O)NCC1OCCN1C(=O)c1cccs1` (stereo unspecified) returned a z-score of -0.152.

As for `COc1ccc(OC)c(S(=O)(=O)NCc2csc(-c3ccccc3)n2)c1`, the z-score was -0.245.

With `CNc1c([N+](=O)[O-])cnn1-c1ccc(Cl)cc1Cl`, the z-score was found to be -0.197.

As to `COc1cccc(OCC(=O)NNC(=O)c2ccc(-c3ccccc3)cc2)c1`, the z-score is 0.902.

`CC(C)COc1ccc(Cc2cnc(N)nc2N)cc1`: the z-score is 7.02 (active).

For `O=C(Nc1ccc2c(c1)CCC2)C1COc2ccccc2O1` (stereo unspecified), the z-score is 0.9.

Turning to `NC(=S)N/N=C/c1ccc(-c2cc(Cl)cc(Cl)c2)o1`, the z-score came out at 0.987.

For the compound `Cn1c(CNc2ccc(Cl)cc2)nnc1SCCN1CCCCC1`, the z-score was determined as 0.273.

In turn, `c1ccc2c(N3CCCCC3)nc(N3CCCC3)nc2c1` came in with a z-score of 0.2.

As to `NNc1nc2c(F)cccc2s1`, the z-score was 0.0402.

Consider `O=C(CCCOc1ccc(Cl)cc1Cl)N1CCCc2ccccc21`, for which the z-score was found to be -0.0365.

`CC(C)n1c(NCCc2ccccc2)nc2c1c(=O)n(C)c(=O)n2C` gave a z-score of 2.39.

Turning to `O=C(CN1CCCC1)N1c2ccccc2Sc2ccccc21`, the z-score is -0.191.

Turning to `CCn1c2ccccc2c2cc(NC(=O)C/C(C)=N/NC(=O)c3ccccc3N)ccc21`, the z-score is -0.0756.

As for `O=C(NC(=S)N1CCN(c2ccc(Cl)cc2[N+](=O)[O-])CC1)c1ccco1`, the z-score turned out to be 2.99.

In the case of `O=C(Nc1nnc(-c2ccc3c(c2)CCCC3)o1)c1ccccc1`, the z-score was 15.5 (active).

Consider `N#C/C(=N\Nc1ccc(Cl)cc1)C(=N)N1CCCCC1`, for which the z-score is 0.186.
